The results in this text go back to the supplement of paper PMC10849652.

Targets with a hit are over-represented here; the source holds about 7,900 in all. About 0.6% of all pairs of compound and target were hits.

Sequence of UniProt Q9BZL6 (Q9BZL6 whole entry, looked up): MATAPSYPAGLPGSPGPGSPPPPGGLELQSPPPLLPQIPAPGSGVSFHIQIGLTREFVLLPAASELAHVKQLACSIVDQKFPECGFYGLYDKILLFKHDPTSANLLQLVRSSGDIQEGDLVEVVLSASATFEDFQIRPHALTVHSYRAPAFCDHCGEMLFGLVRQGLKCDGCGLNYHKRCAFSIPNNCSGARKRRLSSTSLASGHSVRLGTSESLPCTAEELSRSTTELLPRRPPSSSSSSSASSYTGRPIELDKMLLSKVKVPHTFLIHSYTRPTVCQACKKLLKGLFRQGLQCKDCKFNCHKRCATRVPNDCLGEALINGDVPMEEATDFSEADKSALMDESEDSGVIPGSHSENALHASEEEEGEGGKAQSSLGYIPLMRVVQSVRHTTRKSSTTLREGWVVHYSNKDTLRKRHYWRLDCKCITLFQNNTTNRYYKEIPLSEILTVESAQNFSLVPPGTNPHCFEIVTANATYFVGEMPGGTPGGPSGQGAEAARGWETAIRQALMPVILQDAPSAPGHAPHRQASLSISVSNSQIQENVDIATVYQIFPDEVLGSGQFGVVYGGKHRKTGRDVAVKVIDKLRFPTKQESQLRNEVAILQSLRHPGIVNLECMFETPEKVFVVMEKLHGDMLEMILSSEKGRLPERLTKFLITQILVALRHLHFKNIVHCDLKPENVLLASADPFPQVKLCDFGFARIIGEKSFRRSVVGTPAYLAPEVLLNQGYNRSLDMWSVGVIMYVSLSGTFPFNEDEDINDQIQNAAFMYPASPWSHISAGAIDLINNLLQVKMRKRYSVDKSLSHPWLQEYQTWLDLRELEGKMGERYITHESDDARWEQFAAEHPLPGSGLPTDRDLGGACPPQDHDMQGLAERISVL
Sequence of UniProt Q8TAP8 (Q8TAP8 whole entry, looked up): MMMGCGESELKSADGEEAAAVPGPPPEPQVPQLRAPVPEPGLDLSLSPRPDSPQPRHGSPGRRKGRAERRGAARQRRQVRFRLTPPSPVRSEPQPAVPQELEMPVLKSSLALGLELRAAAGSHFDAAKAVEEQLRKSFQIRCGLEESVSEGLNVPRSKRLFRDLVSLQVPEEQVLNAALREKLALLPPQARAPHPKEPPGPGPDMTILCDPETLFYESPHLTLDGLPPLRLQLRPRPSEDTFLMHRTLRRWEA
Sequence of UniProt Q99575 (Q99575 whole entry, looked up): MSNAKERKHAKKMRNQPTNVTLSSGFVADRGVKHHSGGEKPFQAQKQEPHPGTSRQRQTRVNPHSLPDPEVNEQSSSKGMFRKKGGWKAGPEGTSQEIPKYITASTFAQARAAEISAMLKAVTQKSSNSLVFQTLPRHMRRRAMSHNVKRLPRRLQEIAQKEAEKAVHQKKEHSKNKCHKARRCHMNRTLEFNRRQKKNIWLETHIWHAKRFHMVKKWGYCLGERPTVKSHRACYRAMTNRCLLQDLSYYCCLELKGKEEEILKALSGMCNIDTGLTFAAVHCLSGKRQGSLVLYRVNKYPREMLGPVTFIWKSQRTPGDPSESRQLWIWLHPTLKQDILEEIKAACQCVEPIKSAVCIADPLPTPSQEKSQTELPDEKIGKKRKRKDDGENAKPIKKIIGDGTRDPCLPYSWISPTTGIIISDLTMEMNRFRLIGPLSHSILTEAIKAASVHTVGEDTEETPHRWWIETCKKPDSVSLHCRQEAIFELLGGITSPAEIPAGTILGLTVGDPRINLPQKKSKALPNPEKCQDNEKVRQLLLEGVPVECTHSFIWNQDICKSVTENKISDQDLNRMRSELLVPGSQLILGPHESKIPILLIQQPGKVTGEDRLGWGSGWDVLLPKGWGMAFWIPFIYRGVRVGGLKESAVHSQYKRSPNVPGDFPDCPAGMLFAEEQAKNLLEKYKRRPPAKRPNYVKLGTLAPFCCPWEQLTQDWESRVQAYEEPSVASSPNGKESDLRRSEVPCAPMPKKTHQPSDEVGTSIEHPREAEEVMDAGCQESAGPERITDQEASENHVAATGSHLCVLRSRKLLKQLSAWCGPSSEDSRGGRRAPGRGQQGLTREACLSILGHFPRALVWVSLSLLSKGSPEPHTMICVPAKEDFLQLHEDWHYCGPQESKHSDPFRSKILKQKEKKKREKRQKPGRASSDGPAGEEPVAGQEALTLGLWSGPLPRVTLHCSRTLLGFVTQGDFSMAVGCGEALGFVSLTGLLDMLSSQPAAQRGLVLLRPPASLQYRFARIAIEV
Sequence of UniProt Q9NR12 (Q9NR12 whole entry, looked up): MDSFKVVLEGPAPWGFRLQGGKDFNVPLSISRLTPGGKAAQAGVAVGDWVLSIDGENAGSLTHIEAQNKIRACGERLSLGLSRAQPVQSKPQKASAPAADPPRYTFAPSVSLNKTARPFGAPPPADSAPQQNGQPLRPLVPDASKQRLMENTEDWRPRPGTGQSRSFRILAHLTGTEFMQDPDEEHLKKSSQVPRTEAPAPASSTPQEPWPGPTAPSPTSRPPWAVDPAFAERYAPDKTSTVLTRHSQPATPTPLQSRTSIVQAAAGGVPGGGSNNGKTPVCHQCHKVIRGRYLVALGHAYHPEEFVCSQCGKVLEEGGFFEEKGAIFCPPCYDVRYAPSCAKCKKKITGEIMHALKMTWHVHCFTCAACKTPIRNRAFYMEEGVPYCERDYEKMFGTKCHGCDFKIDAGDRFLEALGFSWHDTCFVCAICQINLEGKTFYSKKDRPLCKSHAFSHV
Sequence of UniProt Q16512 (Q16512 whole entry, looked up): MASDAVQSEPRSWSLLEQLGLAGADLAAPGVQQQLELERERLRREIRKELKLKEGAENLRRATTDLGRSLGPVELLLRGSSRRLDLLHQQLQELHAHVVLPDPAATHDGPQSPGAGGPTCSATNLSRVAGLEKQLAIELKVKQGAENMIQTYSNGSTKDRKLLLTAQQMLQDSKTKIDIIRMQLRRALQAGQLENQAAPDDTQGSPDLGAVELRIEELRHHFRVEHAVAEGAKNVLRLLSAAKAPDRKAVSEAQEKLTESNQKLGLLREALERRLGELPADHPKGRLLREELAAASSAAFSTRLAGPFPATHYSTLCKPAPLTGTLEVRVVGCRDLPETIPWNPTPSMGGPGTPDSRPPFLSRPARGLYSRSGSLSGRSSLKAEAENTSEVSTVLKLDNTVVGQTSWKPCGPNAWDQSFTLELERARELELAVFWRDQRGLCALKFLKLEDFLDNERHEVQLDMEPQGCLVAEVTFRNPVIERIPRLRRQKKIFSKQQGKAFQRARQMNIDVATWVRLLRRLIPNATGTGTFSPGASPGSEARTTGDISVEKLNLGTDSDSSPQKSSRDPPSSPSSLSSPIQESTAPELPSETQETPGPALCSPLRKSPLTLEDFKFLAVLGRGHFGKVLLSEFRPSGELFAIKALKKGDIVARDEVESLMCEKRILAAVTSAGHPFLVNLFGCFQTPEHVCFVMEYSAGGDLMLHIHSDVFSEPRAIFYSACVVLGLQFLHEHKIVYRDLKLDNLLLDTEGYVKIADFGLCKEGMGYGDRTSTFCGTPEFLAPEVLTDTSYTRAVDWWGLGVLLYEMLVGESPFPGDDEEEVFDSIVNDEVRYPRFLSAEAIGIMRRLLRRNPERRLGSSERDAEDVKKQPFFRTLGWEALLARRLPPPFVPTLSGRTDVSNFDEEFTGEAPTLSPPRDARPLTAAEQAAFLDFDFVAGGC
Sequence of UniProt Q15121 (Q15121 whole entry, looked up): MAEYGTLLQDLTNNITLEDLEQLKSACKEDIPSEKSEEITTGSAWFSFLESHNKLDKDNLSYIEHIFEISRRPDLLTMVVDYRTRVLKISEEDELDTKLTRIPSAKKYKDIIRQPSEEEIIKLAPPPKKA
Sequence of UniProt Q96PU8 (Q96PU8 whole entry, looked up): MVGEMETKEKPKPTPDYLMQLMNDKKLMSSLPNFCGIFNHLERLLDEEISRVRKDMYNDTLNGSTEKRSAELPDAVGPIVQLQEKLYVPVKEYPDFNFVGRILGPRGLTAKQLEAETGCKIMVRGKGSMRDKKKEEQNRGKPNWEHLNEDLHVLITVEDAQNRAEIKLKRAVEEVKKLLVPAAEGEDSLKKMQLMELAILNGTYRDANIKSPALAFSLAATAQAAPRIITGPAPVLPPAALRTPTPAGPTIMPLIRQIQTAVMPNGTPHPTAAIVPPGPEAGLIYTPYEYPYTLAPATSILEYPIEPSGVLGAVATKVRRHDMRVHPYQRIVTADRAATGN
Sequence of UniProt P28072 (P28072 whole entry, looked up): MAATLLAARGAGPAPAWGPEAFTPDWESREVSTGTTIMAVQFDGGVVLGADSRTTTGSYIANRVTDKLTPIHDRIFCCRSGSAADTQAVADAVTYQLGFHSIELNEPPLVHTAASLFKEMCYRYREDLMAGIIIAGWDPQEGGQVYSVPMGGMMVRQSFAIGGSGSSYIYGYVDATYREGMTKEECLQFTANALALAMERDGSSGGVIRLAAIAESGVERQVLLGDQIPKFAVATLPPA
Sequence of UniProt P50336 (P50336 whole entry, looked up): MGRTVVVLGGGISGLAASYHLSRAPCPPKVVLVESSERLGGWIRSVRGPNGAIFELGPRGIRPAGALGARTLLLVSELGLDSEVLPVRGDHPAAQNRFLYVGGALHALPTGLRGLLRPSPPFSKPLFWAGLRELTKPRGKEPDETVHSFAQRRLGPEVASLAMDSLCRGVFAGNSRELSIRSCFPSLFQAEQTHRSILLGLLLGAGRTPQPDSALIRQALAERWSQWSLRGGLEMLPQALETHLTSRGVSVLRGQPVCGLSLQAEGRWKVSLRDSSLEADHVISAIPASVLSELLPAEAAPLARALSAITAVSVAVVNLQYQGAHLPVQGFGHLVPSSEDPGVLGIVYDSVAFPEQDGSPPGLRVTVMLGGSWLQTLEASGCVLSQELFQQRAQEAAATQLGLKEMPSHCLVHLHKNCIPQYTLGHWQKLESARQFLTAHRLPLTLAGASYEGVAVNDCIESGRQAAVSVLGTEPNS
Sequence of UniProt O75340 (O75340 whole entry, looked up): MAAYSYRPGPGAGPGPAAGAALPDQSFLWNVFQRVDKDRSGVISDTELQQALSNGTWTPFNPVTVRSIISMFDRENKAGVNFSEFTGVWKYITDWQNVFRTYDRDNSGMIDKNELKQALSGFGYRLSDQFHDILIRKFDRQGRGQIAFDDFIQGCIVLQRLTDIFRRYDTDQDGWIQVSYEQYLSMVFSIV

Compound in the experiment: CCCS(=O)(=O)Nc1ccc(F)c(C(=O)c2c[nH]c3ncc(-c4ccc(Cl)cc4)cc23)c1F [vemurafenib]
Kind of experiment: log2 fold change, soluble protein after heating vs DMSO (PISA); higher = thermal stabilisation; K562 cells, 10 uM, 30 min; active = over 0.2 and 3.5 SD of the protein, either way, in both replicates (recomputed). The essentials: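 Soluble protein was defined as the supernatant after 21,000xg for 90 min. It came from K562 cells at 2×10^6 cells/mL given 10 μM compound for 30 min, heated in aliquots for 3 min across 48°C-58°C, pooled, and extracted in PBS with 0.5% NP-40 at 4°C, and was quantified by TMTpro 16plex LC-MS/MS with equalised channel sums. Thermal stability against control samples, from duplicates, is reported as log2 fold change.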
Consider PSMC2 (UniProt P35998), for which the log2 fold change was -0.014 (inactive).

Take PSMB6 (UniProt P28072): the log2 fold change is -0.038 (inactive).

On to PRKD2 isoform 3 (UniProt Q9BZL6), for which the log2 fold change was 0.024 (inactive).

For QKI (UniProt Q96PU8), the log2 fold change is 0.033 (inactive).

Consider PKN1 isoform 2 (UniProt Q16512), for which the log2 fold change is 0.023 (inactive).

Turning to PRPF38B (UniProt Q5VTL8), the log2 fold change was 0.043 (inactive).

For PTPN12 (UniProt Q05209), the log2 fold change is -0.002 (inactive).

Regarding PDCD6 (UniProt O75340), the log2 fold change is -0.025 (inactive).

Regarding PPOX (UniProt P50336), the log2 fold change is 0.065 (inactive).

For POP1 (UniProt Q99575), the log2 fold change is -0.004 (inactive).

On to PIKFYVE (UniProt Q9Y2I7), for which the log2 fold change is 0.091 (inactive).

In the case of PPP1R35 (UniProt Q8TAP8), the log2 fold change is -0.049 (inactive).

PSMB4 (UniProt P28070): the log2 fold change is -0.027 (inactive).

Turning to PLIN2 (UniProt Q99541), the log2 fold change was 0.01 (inactive).

For PCNT (UniProt O95613), the log2 fold change is -0.122 (inactive).

Consider PSMD13 (UniProt Q9UNM6), for which the log2 fold change is -0.05 (inactive).

For PEA15 isoform 2 (UniProt Q15121), the log2 fold change is 0.002 (inactive).

As for PARG (UniProt Q86W56), the log2 fold change is 0.087 (inactive).

PDLIM7 (UniProt Q9NR12): the log2 fold change was 0.026 (inactive).

As for PEX13 (UniProt Q92968), the log2 fold change is -0.033 (inactive).

Regarding PRKCD (UniProt Q05655), the log2 fold change was 0.015 (inactive).

For PSMC5 (UniProt P62195), the log2 fold change was -0.048 (inactive).

Regarding PCBP1 (UniProt Q15365), the log2 fold change was 0.022 (inactive).
